# Source: PubChem BioAssay (National Center for Advancing Translational Sciences (NCATS))
# A549 tox – Nrf2 qHTS screen for inhibitors: counterscreen for cytotoxicity. Potency, µM (highest dose often 46 µM), for inactives: at the highest dose activity change, negative = cytotoxicity, most hits filed as inhibitors. AID 504648, 2011. hit rate 0.16% among 390,000. A549 ARE-Fluc cells, CellTiter-Fluor viability, 18-24 h; also: potency is read from the fitted curve at half-maximal effect; % is scaled to controls: 0 for no effect and ±100 for the full control effect
#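 Cytotoxicity counterscreen: CellTiter-Fluor fluorescence was measured in A549 ARE_Fluc cells after 18-24 h of compound exposure in a concentration series. The subsequent BugLite luminescent read reports ARE-luciferase activity.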
# Nrf2 block – Nrf2 qHTS screen for inhibitors; A549 ARE-Fluc reporter, luciferase luminescence, 18-24 h; Potency, µM (highest dose often 46 µM), without a hit: at the top dose activity change, negative = inhibition, actives largely listed as inhibitors; hit rate 2.1% among 360,000; also: potency is read from the fitted curve at half-maximal effect; % is scaled to controls: 0 for no effect and ±100 for the full control effect; nearly all actives have a fitted effect of over 60% in size
#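 Nrf2 function is reported as luminescence of an ARE-controlled luciferase in A549 cells. Compounds were tested at several concentrations, and a CellTiter-Fluor read on the same wells flagged cytotoxicity.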
# TGFb SMAD3 inh – qHTS for Inhibitors of TGF-b. Potency, µM (series often up to 46.1 µM), for the others: at the top dose activity, negative = inhibition, usual class: inhibitors. hit rate 1.2% among 410,000. HepG2 CAGA-GFP TGF-b/SMAD3 reporter, GFP fluorescence, 18 h; TGF-beta stimulated, 500 pg/mL final; also: potency is read from the fitted curve at half-maximal effect; % is scaled to controls: 0 for no effect and ±100 for the full control effect; nearly all actives have a fitted effect of over 65% in size
#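 Smad-responsive CAGA-GFP expression was quantified in HEPG2 cells exposed to compounds and 500 pg/mL final TGF-beta for 18 h at 37 degrees C; unstimulated wells defined full inhibition.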
# S2 tox – Viability Counterscreen for Primary qHTS for Inhibitors of ATXN expression; Potency, µM (highest dose often 56.7 µM), most hits filed as cytotoxic; hit rate 0.49% among 400,000; S2 cells (HEK-293 line with an ATXN2-luciferase reporter) viability, CellTiter-Fluor protease fluorescence, 24 h; AID 651635, 2014; also: potency is read from the fitted curve at half-maximal effect; nearly all actives have a fitted effect of over 40% in size
# HepG2 tox – qHTS for Inhibitors of TGF-b: Cytotox Counterscreen; HepG2 CAGA-GFP viability, ATP luminescence, 18 h; hit rate 0.76% among 410,000; Potency, µM (highest dose often 46.1 µM), for the others: at the highest dose activity change, negative = cytotoxicity, usual class: cytotoxic; AID 588856, 2011; also: potency is read from the fitted curve at half-maximal effect
#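 HepG2 CAGA-GFP cells (1000/well, DMEM with 1% FBS) received compound, then TGF-beta at 500 pg/mL final, and were incubated 18 hours at 37 degrees C. Viability was read by CellTiter-Glo luminescence. Media-only wells were set as complete cell-killing and DMSO as no toxicity.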
# ATXN2 expr inh – Primary qHTS for Inhibitors of ATXN expression. hit rate 0.72% among 360,000. Potency, µM (top dose mostly 57 µM), inactives show at the highest dose activity change, negative = inhibition, actives largely listed as inhibitors. HEK-293 ATXN2-luciferase reporter, luminescence, 24 h. AID 1745845, 2022; also: potency is read from the fitted curve at half-maximal effect; % is scaled to controls: 0 for no effect and ±100 for the full control effect; nearly all actives have a fitted effect of over 55% in size
#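 qHTS (up to 57 uM final) was run with 24 h compound exposure of reporter cells at 37 °C. Each well was multiplexed: SteadyGlo luminescence measured ATXN2-luciferase expression after a fluorogenic Gly-Phe-AFC viability readout (25 uM final).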
# SKNSH spheroid – qHTS of pediatric cancer cell lines to identify multiple opportunities for drug repurposing: Orthogonal 3D viability screen for SK-N-SH cells; shares compounds with ATXN2 expr inh; SK-N-SH 3D spheroid viability, PI/Hoechst imaging, 72 h; Potency, µM (top dose mostly 30.7 µM), most hits filed as inhibitors; hit rate 70% among 65; AID 1347135, 2019
# SJGBM2 3D viab – qHTS of pediatric cancer cell lines to identify multiple opportunities for drug repurposing: Orthogonal 3D viability screen for SJ-GBM2 cells; shares compounds with ATXN2 expr inh; SJ-GBM2 3D spheroid viability, PI/Hoechst imaging, 72 h; Potency, µM (series often up to 30.7 µM), hits mostly inhibitors; hit rate 80% among 65
# Daoy spheroid – qHTS of pediatric cancer cell lines to identify multiple opportunities for drug repurposing: Orthogonal 3D viability screen for Daoy cells; hit rate 50% among 65; shares compounds with ATXN2 expr inh; Daoy 3D spheroid viability, PI/Hoechst imaging, 72 h; Potency, µM (top dose mostly 30.7 µM), most hits filed as inhibitors
# TC32 3D casp – qHTS of pediatric cancer cell lines to identify multiple opportunities for drug repurposing: Orthogonal 3D caspase screen for TC32 cells; Potency, µM (highest dose often 30.7 µM), hits mostly inhibitors; TC32 3D spheroids, caspase-3/7 fluorescence imaging, 24 h; shares compounds with ATXN2 expr inh; hit rate 30% among 65; AID 1347138, 2019
# TC32 3D tox – qHTS of pediatric cancer cell lines to identify multiple opportunities for drug repurposing: Orthogonal 3D viability screen for TC32 cells; shares compounds with ATXN2 expr inh; TC32 3D spheroid viability, PI/Hoechst imaging, 72 h; Potency, µM (highest dose often 30.7 µM), usual class: inhibitors; hit rate 60% among 65
# MG63 3D tox – qHTS of pediatric cancer cell lines to identify multiple opportunities for drug repurposing: Orthogonal 3D viability screen for MG 63 (6-TG R) cells; shares compounds with ATXN2 expr inh; MG-63 (6-TG R) 3D spheroid viability, PI/Hoechst imaging, 72 h; Potency, µM (series often up to 30.7 µM), usual class: inhibitors; hit rate 50% among 65; AID 1347140, 2019
# RD spheroid – qHTS of pediatric cancer cell lines to identify multiple opportunities for drug repurposing: Orthogonal 3D viability screen for RD cells | shares compounds with ATXN2 expr inh | RD rhabdomyosarcoma 3D spheroid viability, PI/Hoechst imaging, 72 h | hit rate 50% among 65 | Potency, µM (top dose mostly 30.7 µM), hits mostly inhibitors
# Active calls of the source: *; i = inactive; ? = inconclusive; nt = no result given; [ ] = another dose, or the depositor's remark. Most compounds without a hit are left out; they make up all but 3.8% or so of the library. Calls follow the shape of the dose curve; as a rule, active = well fitted curve in the direction sought with a large enough effect; inconclusive = small, poorly fitted or top-dose-only effect, or another doubt; inactive = no such curve, though single readings can be large; an effect the other way counts as inactive or inconclusive.
SMILES,A549 tox,Nrf2 block,TGFb SMAD3 inh,S2 tox,HepG2 tox,ATXN2 expr inh,others
Nc1ncnc2c1ncn2[C@@H]1O[C@H](COP(=O)(O)CP(=O)(O)O)[C@@H](O)[C@H]1O,-10%,-20%,2%,i,-32%,0%,
CC(=CCCC1=CCC(C2=CC(=O)OC2O)OC1O)CCC1=C(C)CCCC1(C)C (configuration not stated),nt,nt,nt,nt,nt,-6%,
CC(C)c1ccc(Cc2cn3cc(-c4cc5ccccc5oc4=O)nc3s2)cc1,-8%,?,-14%,?,1%,20%,
O=C1CN=C(c2ccccc2)c2oc3ccc(Br)cc3c2N1,nt,9%,6%,?,-24%,-11%,
CCN1C[C@]2(OC(=O)c3ccccc3NC(C)=O)CC[C@H](OC)[C@@]34[C@H]5CC6[C@@H](OC)C[C@](O)(C(C[C@@H]23)[C@@H]14)[C@@]5(O)[C@@H]6OC,nt,nt,nt,nt,nt,4%,
CN(Cc1ccccc1)C(=O)CN1CCCC1=O,3%,-7%,-7%,i,0%,nt,
COc1ccc(-c2nc(CN3C(=O)CN=C(c4ccccc4)c4ccccc43)c(C)o2)cc1OC,-1%,-16%,7%,?,-24%,-26%,
CC[N+]1(CC)CCC(OC(=O)C(O)(c2ccccc2)c2ccccc2)C1 (configuration not stated),nt,nt,nt,i,nt,4%,
COc1cccc2c1C(=O)c1c(O)c3c(c(O)c1C2=O)C[C@@](O)(C(=O)CO)C[C@@H]3O[C@H]1C[C@H](N)[C@H](OC2CCCCO2)[C@H](C)O1 (some centres not stated),nt,nt,?,nt,-14%,1.5µM*,SKNSH spheroid=0.29µM*;SJGBM2 3D viab=0.72µM*;Daoy spheroid=1.4µM*;TC32 3D casp=1.4µM*;TC32 3D tox=1µM*;MG63 3D tox=?;RD spheroid=?
C[C@]12Cc3cn[nH]c3C[C@@H]1CC[C@@H]1[C@@H]2CC[C@@]2(C)[C@H]1CC[C@]2(C)O,nt,nt,nt,i,nt,-11%,
Nc1c(Cl)c(Cl)c(Cl)c(Cl)c1Cl,nt,nt,nt,i,nt,-8%[116 µM],
CCN1C(=O)/C(=C/c2ccc(N(CC)CC)cc2OC)C(=O)NC1=S,0%,-2%,20%,i,3%,?,
CCc1ccc(NC(=O)Cn2c(=O)oc3cc(S(=O)(=O)N4CCCCCC4)ccc32)cc1,1%,?,nt,nt,-42%,nt,
Cc1ccc(CNC(=O)C(=O)NCC(c2cccnc2)N2CCN(c3ccc(F)cc3)CC2)cc1 (configuration not stated),0%,15%,7%,i,4%,?,
O=C(CN1CCCC2CCCCC21)c1ccc(I)cc1 (configuration not stated),nt,nt,5%,nt,-3%,nt,
CN(C)c1ccc(C(O)P(=O)(OCc2ccccc2)c2ccc(N(C)C)cc2)cc1 (configuration not stated),5%,?,-5%,i,-29%,-6%,
Cc1ccc2c(c1)[C@]13CCCC[C@@H]1[C@H](C2)N(C)CC3,nt,nt,nt,i,nt,nt,
CCCCn1c(N)c(C(=O)OCCOC)c2nc3ccccc3nc21,10%,0%,-24%,nt,-9%,-28%,
CCCN(c1ccc(C(C)C)cc1)S(=O)(=O)c1ccc2c(c1)oc(=O)n2CC(=O)OCC,2%,16%,?,?,-41%,-38%,
COc1ccc(NC(=O)Cn2c(=O)oc3cc(S(=O)(=O)NCc4ccccc4)ccc32)c(OC)c1,-1%,nt,0%,nt,-32%,nt,
ClCCCN1CCN(c2cccc(Cl)c2)CC1,nt,nt,nt,i,nt,0%,
O=c1[nH]c2cc(Cl)ccc2n1C1CCNCC1,nt,nt,nt,i,nt,1%,
COc1cc([C@@H]2c3cc4c(cc3[C@H](O)[C@H]3COC(=O)[C@H]23)OCO4)cc(OC)c1OC,-11%,?,-37%,?,-4%,-4%,SKNSH spheroid=0.023µM*;SJGBM2 3D viab=0.036µM*;Daoy spheroid=?;TC32 3D casp=0.057µM*;TC32 3D tox=0.057µM*;MG63 3D tox=?;RD spheroid=0.046µM*
COC(=O)C(O)(c1ccc(N(C)C(=O)OC(C)C)cc1)C(F)(F)F (configuration not stated),3%,?,-11%,i,-15%,1%,
COc1cc(=O)n2c(c1C(=O)N(C)Cc1nonc1C)CCN(C(=O)C1C(C)(C)C1(C)C)CC2,nt,nt,nt,i,nt,nt,
